Numbering of substitutions follows the chain as printed; changes in the protein carry UniProt numbers. In all, about 16,000 sequences were measured (“ka relative to ugcaugu”: median about 0.096, highest 2% from about 0.35 on). Only a selection was taken, and the highest values are over-represented in it overall.
T1: RBFOX1 RRM RbFoxmut (Fox-RRM*) (Homo sapiens, UniProt Q9NWB1 109-208, R118D;E147R;N151S;E152T)
T1 sequence: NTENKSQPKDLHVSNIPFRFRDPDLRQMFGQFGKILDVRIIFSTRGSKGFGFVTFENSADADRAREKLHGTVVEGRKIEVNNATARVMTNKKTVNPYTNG

B1: GGUUCAA (DNA:RNA)
RNA: GGGAGACCGGAAUUCAGAUUGUCCGGUUCAAUUAAAUCCCGUCGUAGCCACCA
DNA 1: CAATCTGAATTCCGGTCTCCC
DNA 2: TGGTGGCTACGACGGGATT
B2: CCGCUAC (DNA:RNA)
RNA: B1 RNA with G25C, G26C, U27G, U28C, C29U, A31C
DNA 1: CAATCTGAATTCCGGTCTCCC
DNA 2: TGGTGGCTACGACGGGATT
B3: UGUACUC (DNA:RNA)
RNA: B1 RNA with G25U, U28A, A30U, A31C
DNA 1: CAATCTGAATTCCGGTCTCCC
DNA 2: TGGTGGCTACGACGGGATT
B4: ACGAAGA (DNA:RNA)
RNA: B1 RNA with G25A, G26C, U27G, U28A, C29A, A30G
DNA 1: CAATCTGAATTCCGGTCTCCC
DNA 2: TGGTGGCTACGACGGGATT
B5: UUCGCAG (DNA:RNA)
RNA: B1 RNA with G25U, G26U, U27C, U28G, A31G
DNA 1: CAATCTGAATTCCGGTCTCCC
DNA 2: TGGTGGCTACGACGGGATT
B6: GACGGCA (DNA:RNA)
RNA: B1 RNA with G26A, U27C, U28G, C29G, A30C
DNA 1: CAATCTGAATTCCGGTCTCCC
DNA 2: TGGTGGCTACGACGGGATT
B7: AUUGGAU (DNA:RNA)
RNA: B1 RNA with G25A, G26U, U28G, C29G, A31U
DNA 1: CAATCTGAATTCCGGTCTCCC
DNA 2: TGGTGGCTACGACGGGATT
B8: CUGUUUG (DNA:RNA)
RNA: B1 RNA with G25C, G26U, U27G, C29U, A30U, A31G
DNA 1: CAATCTGAATTCCGGTCTCCC
DNA 2: TGGTGGCTACGACGGGATT
B9: CCCUGUG (DNA:RNA)
RNA: B1 RNA with G25C, G26C, U27C, C29G, A30U, A31G
DNA 1: CAATCTGAATTCCGGTCTCCC
DNA 2: TGGTGGCTACGACGGGATT
B10: UGUUUUU (DNA:RNA)
RNA: B1 RNA with G25U, C29U, A30U, A31U
DNA 1: CAATCTGAATTCCGGTCTCCC
DNA 2: TGGTGGCTACGACGGGATT
B11: UGUGUGU (DNA:RNA)
RNA: B1 RNA with G25U, U28G, C29U, A30G, A31U
DNA 1: CAATCTGAATTCCGGTCTCCC
DNA 2: TGGTGGCTACGACGGGATT
B12: CUGUGUG (DNA:RNA)
RNA: B1 RNA with G25C, G26U, U27G, C29G, A30U, A31G
DNA 1: CAATCTGAATTCCGGTCTCCC
DNA 2: TGGTGGCTACGACGGGATT
B13: UGUUUGU (DNA:RNA)
RNA: B1 RNA with G25U, C29U, A30G, A31U
DNA 1: CAATCTGAATTCCGGTCTCCC
DNA 2: TGGTGGCTACGACGGGATT
B14: ACCUGUG (DNA:RNA)
RNA: B1 RNA with G25A, G26C, U27C, C29G, A30U, A31G
DNA 1: CAATCTGAATTCCGGTCTCCC
DNA 2: TGGTGGCTACGACGGGATT
B15: UGUGUUU (DNA:RNA)
RNA: B1 RNA with G25U, U28G, C29U, A30U, A31U
DNA 1: CAATCTGAATTCCGGTCTCCC
DNA 2: TGGTGGCTACGACGGGATT
B16: CUGUUGU (DNA:RNA)
RNA: B1 RNA with G25C, G26U, U27G, C29U, A30G, A31U
DNA 1: CAATCTGAATTCCGGTCTCCC
DNA 2: TGGTGGCTACGACGGGATT
B17: UGUCCGU (DNA:RNA)
RNA: B1 RNA with G25U, U28C, A30G, A31U
DNA 1: CAATCTGAATTCCGGTCTCCC
DNA 2: TGGTGGCTACGACGGGATT
B18: CUGUGUU (DNA:RNA)
RNA: B1 RNA with G25C, G26U, U27G, C29G, A30U, A31U
DNA 1: CAATCTGAATTCCGGTCTCCC
DNA 2: TGGTGGCTACGACGGGATT
B19: CUGUCGU (DNA:RNA)
RNA: B1 RNA with G25C, G26U, U27G, A30G, A31U
DNA 1: CAATCTGAATTCCGGTCTCCC
DNA 2: TGGTGGCTACGACGGGATT
B20: AAGACCU (DNA:RNA)
RNA: B1 RNA with G25A, G26A, U27G, U28A, A30C, A31U
DNA 1: CAATCTGAATTCCGGTCTCCC
DNA 2: TGGTGGCTACGACGGGATT
B21: GACUUGG (DNA:RNA)
RNA: B1 RNA with G26A, U27C, C29U, A30G, A31G
DNA 1: CAATCTGAATTCCGGTCTCCC
DNA 2: TGGTGGCTACGACGGGATT
B22: CCCAUAU (DNA:RNA)
RNA: B1 RNA with G25C, G26C, U27C, U28A, C29U, A31U
DNA 1: CAATCTGAATTCCGGTCTCCC
DNA 2: TGGTGGCTACGACGGGATT
B23: UUCGAGC (DNA:RNA)
RNA: GGGAGACCGGAAUUCAGAUUGUCCUUCGAGCUUAAAUCCCGUCGUAGCCACCA
DNA 1: CAATCTGAATTCCGGTCTCCC
DNA 2: TGGTGGCTACGACGGGATT
B24: GAAGACC (DNA:RNA)
RNA: B23 RNA with U25G, U26A, C27A, G30C
DNA 1: CAATCTGAATTCCGGTCTCCC
DNA 2: TGGTGGCTACGACGGGATT
B25: CAAUUUU (DNA:RNA)
RNA: B1 RNA with G25C, G26A, U27A, C29U, A30U, A31U
DNA 1: CAATCTGAATTCCGGTCTCCC
DNA 2: TGGTGGCTACGACGGGATT
B26: CUCUUGA (DNA:RNA)
RNA: B23 RNA with U25C, G28U, A29U, C31A
DNA 1: CAATCTGAATTCCGGTCTCCC
DNA 2: TGGTGGCTACGACGGGATT
B27: UUUGGCC (DNA:RNA)
RNA: B23 RNA with C27U, A29G, G30C
DNA 1: CAATCTGAATTCCGGTCTCCC
DNA 2: TGGTGGCTACGACGGGATT
B28: GACUCAA (DNA:RNA)
RNA: B1 RNA with G26A, U27C
DNA 1: CAATCTGAATTCCGGTCTCCC
DNA 2: TGGTGGCTACGACGGGATT
B29: UGUUGUG (DNA:RNA)
RNA: B1 RNA with G25U, C29G, A30U, A31G
DNA 1: CAATCTGAATTCCGGTCTCCC
DNA 2: TGGTGGCTACGACGGGATT
B30: UGUGUCG (DNA:RNA)
RNA: B1 RNA with G25U, U28G, C29U, A30C, A31G
DNA 1: CAATCTGAATTCCGGTCTCCC
DNA 2: TGGTGGCTACGACGGGATT
B31: CCCUGUC (DNA:RNA)
RNA: B23 RNA with U25C, U26C, G28U, A29G, G30U
DNA 1: CAATCTGAATTCCGGTCTCCC
DNA 2: TGGTGGCTACGACGGGATT
B32: UGUAGUG (DNA:RNA)
RNA: B1 RNA with G25U, U28A, C29G, A30U, A31G
DNA 1: CAATCTGAATTCCGGTCTCCC
DNA 2: TGGTGGCTACGACGGGATT
B33: UGUGUUG (DNA:RNA)
RNA: B1 RNA with G25U, U28G, C29U, A30U, A31G
DNA 1: CAATCTGAATTCCGGTCTCCC
DNA 2: TGGTGGCTACGACGGGATT
B34: UGUCGUG (DNA:RNA)
RNA: B1 RNA with G25U, U28C, C29G, A30U, A31G
DNA 1: CAATCTGAATTCCGGTCTCCC
DNA 2: TGGTGGCTACGACGGGATT
B35: CUGUGUC (DNA:RNA)
RNA: B23 RNA with U25C, C27G, G28U, A29G, G30U
DNA 1: CAATCTGAATTCCGGTCTCCC
DNA 2: TGGTGGCTACGACGGGATT
B36: UGUGUCU (DNA:RNA)
RNA: B1 RNA with G25U, U28G, C29U, A30C, A31U
DNA 1: CAATCTGAATTCCGGTCTCCC
DNA 2: TGGTGGCTACGACGGGATT
B37: UGUGUAG (DNA:RNA)
RNA: B1 RNA with G25U, U28G, C29U, A31G
DNA 1: CAATCTGAATTCCGGTCTCCC
DNA 2: TGGTGGCTACGACGGGATT

Each binder was assayed against T1, RBFOX1 RRM RbFoxmut (Fox-RRM*) (assay: EMSA; HiTS-Eq, 1 nM pool, 10 min; buffer printed only for the single-RNA assays: 10 mM Tris pH 7.5, 150 mM NaCl, 3.4 mM EDTA, 0.001% NP-40, 30 C). Details: tags: His6 N-terminal (pET28a); label: 5' 32P.
How it was run: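 Purified wild-type or mutant RbFox RRM at increasing concentrations was equilibrated with 1 nM of 5′-radiolabelled RNA carrying 7 randomized nucleotides for 10 min in 50 µL. Unbound RNA was separated by 8% native PAGE and sequenced. Relative association constants came from read-count changes of each RNA species compared with the control reaction, normalised to the cognate motif.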

Binder | binding signal
B1 | 0.0825 KA relative to UGCAUGU
B2 | 0.129 KA relative to UGCAUGU
B3 | 0.0695 KA relative to UGCAUGU
B4 | 0.105 KA relative to UGCAUGU
B5 | 0.0914 KA relative to UGCAUGU
B6 | 0.149 KA relative to UGCAUGU
B7 | 0.0952 KA relative to UGCAUGU
B8 | 0.75 KA relative to UGCAUGU
B9 | 0.138 KA relative to UGCAUGU
B10 | 0.0878 KA relative to UGCAUGU
B11 | 0.366 KA relative to UGCAUGU
B12 | 0.388 KA relative to UGCAUGU
B13 | 0.549 KA relative to UGCAUGU
B14 | 0.139 KA relative to UGCAUGU
B15 | 0.115 KA relative to UGCAUGU
B16 | 0.166 KA relative to UGCAUGU
B17 | 0.147 KA relative to UGCAUGU
B18 | 0.14 KA relative to UGCAUGU
B19 | 0.138 KA relative to UGCAUGU

Binder | binding signal
B20 | 0.0678 KA relative to UGCAUGU
B21 | 0.129 KA relative to UGCAUGU
B22 | 0.0892 KA relative to UGCAUGU
B23 | 0.116 KA relative to UGCAUGU
B24 | 0.0506 KA relative to UGCAUGU
B25 | 0.0669 KA relative to UGCAUGU
B26 | 0.107 KA relative to UGCAUGU
B27 | 0.282 KA relative to UGCAUGU
B28 | 0.0967 KA relative to UGCAUGU
B29 | 0.29 KA relative to UGCAUGU
B30 | 0.253 KA relative to UGCAUGU
B31 | 0.194 KA relative to UGCAUGU
B32 | 0.682 KA relative to UGCAUGU
B33 | 0.383 KA relative to UGCAUGU
B34 | 0.193 KA relative to UGCAUGU
B35 | 0.436 KA relative to UGCAUGU
B36 | 0.131 KA relative to UGCAUGU
B37 | 0.196 KA relative to UGCAUGU

From paper PMC9911399, “Two distinct binding modes provide the RNA-binding protein RbFox with extraordinary sequence specificity”
